{"source": "PubChem BioAssay (Tox21)", "note": "Results filed as inconclusive are left out. A call without a number means that no potency is given here. The source made the active and inactive calls. Calls follow the shape of the dose curve; as a rule, active = well fitted activation curve with a large enough effect in the repeat runs; inconclusive = weak or mixed curves; inactive = flat fitted curve, though single readings scatter.", "data": [{"test": "A CellTox Green Cytotoxicity Assay to monitor cytotoxicity in HepG2 cells - 32 hour (AID 1224883); also: nearly all actives have a fitted effect of over 50% in size", "details": "CellTox Green fluorescence; series mostly up to 76.8 µM", "summary_of_the_method": "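Continuous culture of HepG2 cells with a membrane-impermeant DNA dye; rising fluorescence marks dead cells. Compound exposure lasted up to 40 h at 37 C, with reads every 8 h from 0 h.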", "values": [{"compound": "N=C(N)S(=O)O", "Potency": "inactive"}, {"compound": "CC[C@@]1(c2ccccc2)NC(=O)N(C)C1=O", "Potency": "inactive"}, {"compound": "CC(=O)Oc1ccc(C(C)=O)cc1", "Potency": "inactive"}, {"compound": "Cc1ccc(N)nc1", "Potency": "inactive"}, {"compound": "CCCOc1ccc(C(=O)OCCN(CC)CC)cc1N", "Potency": "inactive"}, {"compound": "CCCCCCC(O)CO", "note": "(stereo not drawn)", "Potency": "inactive"}, {"compound": "CC(=O)OC/C=C(/C)CCC=C(C)C", "Potency": "inactive"}, {"compound": "CC(C)(C)OC(=O)c1ccccc1C(=O)O", "Potency": "inactive"}, {"compound": "CC1=C(O)C(=O)CO1", "Potency": "inactive"}, {"compound": "O=C(O)Cc1ccccc1Oc1ccc(Cl)cc1Cl", "Potency": "inactive"}, {"compound": "O=c1c(O)c(O)c1=O", "Potency": "inactive"}, {"compound": "NCC1CCC(C(=O)Oc2ccc(CCC(=O)O)cc2)CC1", "note": "(stereo not drawn)", "Potency": "inactive"}, {"compound": "Cc1cc(=O)oc2cc(O[C@@H]3SC[C@@H](O)[C@H](O)[C@H]3O)ccc12", "Potency": "inactive"}, {"compound": "CO/N=C(\\C(=O)O)c1csc(NC(=O)CCl)n1", "Potency": "inactive"}, {"compound": "C=CCN1CCc2nc(N)sc2CC1", "Potency": "inactive"}, {"compound": "COc1ccc2cc(CCC(C)=O)ccc2c1", "Potency": "inactive"}, {"compound": "CCCCCCCCC1CO1", "note": "(stereo not drawn)", "Potency": "inactive"}, {"compound": "Cc1nc2ccc(Cl)cc2[nH]1", "Potency": "inactive"}, {"compound": "CC(C)c1cc(C(C)C)cc(C(C)C)c1", "Potency": "inactive"}, {"compound": "COC(=O)c1ccc(NC(C)=O)cc1OC", "Potency": "inactive"}, {"compound": "O=S(=O)(O)c1ccc(Cl)cc1", "Potency": "inactive"}, {"compound": "C=COCCCCO", "Potency": "inactive"}, {"compound": "C/C(=N\\O)c1ccc(OCC(=O)N2CCCCC2)cc1", "Potency": "inactive"}, {"compound": "Cc1cccc(N)n1", "Potency": "inactive"}, {"compound": "CCCCCCCCCCCC(C)=O", "Potency": "inactive"}, {"compound": "CN(C)CCc1c[nH]c2ccc(C[C@H]3COC(=O)N3)cc12", "Potency": "inactive"}, {"compound": "CC(=O)/C=C/C=C1/C2CCC(C2)C1(C)C", "note": "(stereo not drawn)", "Potency": "inactive"}, {"compound": "Cc1ccc(O)c([N+](=O)[O-])c1", "Potency": "inactive"}]}]}
